CHX counter = counter-screen hit for Shiga toxin inhibitors, cycloheximide | max response, % | 300,000 compounds, 12% hits | cell reporter, cycloheximide protein synthesis inhibition counterscreen; in the data active = max response mostly above about 13%, no sharp cut-off; inactive = mostly below about 14%; note: read at 38.3 µM for the half of the compounds with a filed dose; 0% is about no effect
SARS PLP yeast = inhibitors of SARS-CoV papain-like protease in yeast; Potency, µM (top dose mostly 32.9 µM), for the others: at the top dose activity, positive = growth rescue, hits mostly activators; S. cerevisiae expressing SARS-CoV PLpro, growth rescue; AID 485353; 330,000 compounds, 0.19% hits; note: potency is the fitted concentration of half-maximal effect; 0% is about no effect; nearly all actives have a fitted effect of over 55% in size
Shiga toxin inh = inhibitors of Shiga toxin in Vero cells. Vero cells, Shiga toxin protein synthesis inhibition reporter. inhibition, % at 38.7 µM. 290,000 compounds, 9.2% hits; in the data active = inhibition mostly above about 28%, no sharp cut-off; inactive = mostly below about 43%; note: 0% is about no effect
NS1 function inh = blocks influenza NS1 protein function | Potency, µM (series often up to 46.1 µM), for inactives: at the highest dose activity, positive = more growth | 270,000 compounds, 0.4% hits; note: potency is the fitted concentration of half-maximal effect; actives are rising curves; nearly all actives have a fitted effect of over 50% in size
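OD600 was taken as the measure of yeast growth restored by compound in an NS1-expressing S. cerevisiae strain. Cells had been washed out of glucose medium and diluted 1:100 into galactose -URA medium, pH 6.0.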
An asterisk follows results filed as active; ? = inconclusive; / = no result given; + = active, no number. This is a sample that favours compounds with a hit; in the whole collection about 12% have one here. Unless noted, calls come from the whole dose curve.

SMILES | CHX counter | SARS PLP yeast | Shiga toxin inh | NS1 function inh
COc1ccc(Nc2cccccc2=O)cc1 | 15.0 | 0.1% | 26.7 | -8.5%
CN1CCN(C(=O)c2cc(COc3ccc(F)cc3Cl)on2)CC1c1ccccc1 (centres undefined) | 8.7 | -0.6% | 1.7 | -11.3%
CS(=O)(=O)c1ccc2nc(NC(=O)c3ccco3)sc2c1 | 36.5* | -47.2% | 40.2* | -20.0%
C/C(=N/O)c1cccc(N2Cc3ccccc3C2)c1 | 17.9* | -0.6% | 50.7* | 9.4%
Cc1ccc(/C=N/NC(=O)c2cccs2)o1 | 40.5* | 12.8% | 161.7* | 11.8%
O=C(O)C1=C(C(=O)Nc2cc(C(F)(F)F)ccc2Cl)CCCC1 | 3.0 | -0.4% | 22.2 | -0.8%
O=C(Cn1nnc(-c2ccccc2F)n1)Nc1ccc2c(c1)OCCO2 | 32.2* | -2.1% | 79.1* | 10.5%
COc1ccc(NC(=O)Nc2ccc(F)cc2F)c(C)c1 | 35.1* | -3.6% | 20.2 | -11.7%
CCn1nc(-c2ccccc2)nc2c(=O)n(C)c(=O)nc1-2 | 42.8* | -97.5% | 48.3* | -67.5%
COC(=O)[C@]12C(=O)NC[C@H](CN1c1ccc(Cl)c(C)c1)N2C | / | -7.7% | / | /
C=C1C(=O)O[C@@H]2[C@H]1[C@@H](OC(=O)/C(C)=C/C)C/C(C)=C\C(=O)/C=C(\C)[C@@H]2O | 28.5* | -0.5% | 50.6* | -1.9%
CCOC(=O)Cc1csc(NC(=O)Nc2cccc(OC)c2)n1 | 17.3* | -0.3% | 29.7 | 5.0%
CN(Cc1cccc2ccccc12)Cc1cccc2ccccc12 | / | / | / | -6.9%
COc1cc(C(=O)Nc2ccc(-n3cnnn3)c(C)c2)cc(OC)c1OC | -1.7 | 1.2% | -4.8 | -3.5%
Cc1ccccc1-c1ccc(C(=O)NCc2ccccc2)o1 | 13.6* | -27.8% | 10.8 | -54.2%
COc1ccc(NC(=S)c2ccccc2)cc1 | 53.4* | -16.0% | 71.3* | 18.8%
O=C1c2ccccc2C(=O)N1CCOc1cccc(Br)c1 | 28.1* | -3.9% | 51.7* | -7.1%
CCCCS(=O)(=O)NC1=NCN(C2CCN(Cc3ccccc3)CC2)CN1 | / | / | / | 2.5%
Cn1cc([N+](=O)[O-])c(C(=O)NCc2cc3ccccc3[nH]2)n1 | -2.7 | 9.1% | 16.1 | 25.8%
O=C(Nc1nnc(-c2cccnc2)o1)c1ccccc1Cl | 9.2 | -4.6% | 18.1 | /
CC(C)C(C(=O)NCC1CCCO1)N(C(=O)CNS(=O)(=O)c1ccc(F)cc1)C1CCCCC1 (centres undefined) | 1.4 | 2.8% | 8.2 | 4.2%
COc1cc(/C=C2/C(=N)N3N=C(CC(=O)N4CCOCC4)SC3=NC2=O)ccc1OCc1ccc(F)cc1 | 39.5* | 0.5% | 106.0* | 10.6%
COc1cccc(-c2cc(C(=O)N3CCCc4ccccc43)no2)c1 | 28.0* | -7.5% | 46.0* | -37.2%
O=C(c1cc(COc2ccc(F)cc2F)on1)N1C[C@H]2CC[C@H]1C2 | 52.0* | -13.7% | 100.6* | -10.1%
CC1C/C(=N/Nc2nc3ccccc3[nH]2)CC(C)(C)C1 (centres undefined) | 32.8* | 5.2% | 69.4* | 13.7%
SMILES | CHX counter | SARS PLP yeast | Shiga toxin inh | NS1 function inh
C/C(=N/N=C(/C)c1cccs1)c1cccs1 | 31.1* | -3.2% | 72.5* | -34.2%
COc1ccc(NC(=O)Nc2ccc(F)cc2)c(C)c1 | 18.6 | -0.2% | 50.5 | 9.4%
COc1ccccc1C1=Nn2c(nnc2-c2cccc(OC)c2OC)SC1 | -1.7 | / | 16.0 | /
Cc1cccc(-c2noc(CN(C)C(=O)c3ccoc3C)n2)c1 | 10.6 | -5.0% | 60.5* | -13.1%
CC1=NNC(=O)C1CC(=O)N/N=C/C(Br)=C/c1ccccc1 (centres undefined) | 7.4 | -9.2% | 7.7 | -3.2%
COc1ccc(C(=O)N2CCCCCC2)cc1OC1CCN(C(C)=O)CC1 | 5.4 | -1.1% | -2.5 | 0.2%
O=C(Nc1cc([N+](=O)[O-])ccc1Cl)c1ccc2c(c1)OCO2 | 2.2 | -2.4% | -12.7 | 3.2%
O=C(N/N=C/c1ccc(OC(=O)c2ccccc2Br)cc1)c1ccccn1 | -3.5 | ? | -16.1 | 6.8%
COc1ccc(C)cc1NC(=O)C(NC(=O)c1cc(OC)c(OC)c(OC)c1)C(C)C (centres undefined) | -1.8 | -0.2% | -5.3 | /
CC(=O)c1cccc(NC(=O)COc2ccccc2)c1 | 18.2* | -10.5% | 66.6 | -0.7%
CCSc1nnc(NC(=O)c2ccco2)s1 | 22.7* | -13.3% | 27.1* | -20.3%
CC1=CC2=NC(=O)/C(=C\c3cc(C)n(-c4ccc(F)cc4)c3C)C(=N)N2O1 | -5.1 | -11.5% | -12.3 | 2.7%
COC(=O)C1C(=O)C=C(Nc2ccc(F)cc2F)CC1c1ccccc1 (centres undefined) | 20.9* | -3.1% | 54.9 | 4.9%
Nc1nc(-c2ccc3c(c2)CCCC3)cs1 | 35.9* | -35.2% | 92.6* | -165.4%
COc1ccc2oc(=O)c(C(=O)N3CCN(c4ccccc4C)CC3)cc2c1 | 65.6* | -0.8% | 131.6* | -22.7%
Cc1ccc(OCCN2C(=O)c3ccccc3C2=O)c(C)c1 | 6.4 | -5.1% | -3.8 | 5.6%
CCc1cccc(CC)c1NC(=O)c1cccc(S(=O)(=O)N2CCN(C)CC2)c1 | -1.6 | -1.4% | -16.4 | 7.6%
Cc1ccc(OC(=O)c2cccc([N+](=O)[O-])c2)c(-n2nc3ccccc3n2)c1 | 26.7* | 0.5% | 12.1 | -1.5%
C[C@H]1CN=C(N(C)C)N1CCC1CCCCC1 | / | -0.6% | / | /
COc1ccc(NC(=O)Nc2nc(C)cc(C)n2)c(OC)c1 | 0.8 | -1.0% | -5.1 | 1.2%
Cc1cc(OC(C)C(=O)N/N=C/CC(C)c2ccccc2)ccc1Cl (centres undefined) | 8.2 | 6.6% | -5.9 | 3.3%
Clc1ccccc1-c1nnc(-c2cccs2)o1 | 40.7* | -5.0% | 89.2* | /
Cc1cc(C)c(NN=c2c(=O)c3ccccc3c2=O)c(C)c1 | 30.3* | -5.7% | 6.6 | -0.5%
Cc1cc(OCCN2CCOCC2)ccc1C(C)C | 48.4* | 0.8% | 59.7* | 8.4%
COc1cccc(CC(=O)Nc2ccc3nc(C)sc3c2)c1 | 29.9* | -86.8% | 11.3 | -28.5%
SMILES | CHX counter | SARS PLP yeast | Shiga toxin inh | NS1 function inh
Nn1c(SCc2ccc([N+](=O)[O-])cc2)nc2ccccc2c1=O | -1.4 | 0.6% | 26.1 | ?
Cc1ccc(CN2C(=O)CC(Nc3ccc(N4CCOCC4)cc3)C2=O)cc1 (centres undefined) | -1.5 | -8.2% | -5.7 | 16.2%
CC1=CN(S(=O)(=O)c2ccc(C)cc2)C[C@@H]2c3ccccc3N(S(=O)(=O)c3ccc(C)cc3)[C@H]12 | / | 9.3% | / | /
S=c1[nH]nc(C2CCCCC2)n1/N=C/c1ccc(Br)s1 | -2.7 | -1.0% | -2.4 | 4.1%
Nc1ccc(C(=O)Nc2ccc(OC(F)(F)C(F)F)c(NC(=O)c3ccc(N)cc3)c2)cc1 | 17.5* | 3.8% | 16.5 | 21.6%
CCCNC(=O)c1ccc(N2CCC3(CC2)CC(c2ccccc2)=NO3)c(NC(=O)c2cccc(C)c2)c1 | -0.7 | 8.7% | 8.9 | ?
CCOC(=O)Cn1c(-c2ccccn2)nc2ccccc21 | -3.4 | -5.3% | 20.0 | -2.5%
Cc1cc(NC(=O)c2ccc(-c3ccccc3F)o2)no1 | 79.1* | 4.0% | 186.2* | /
NCCC1CCCC(CCN)N1 (centres undefined) | / | / | / | 3.1%
Sc1oc(-c2ccccc2)cc1C=Nc1ccccc1 | 30.4* | -25.9% | 85.7 | -48.0%
COc1cccc(C(=O)Nc2ccc(Cl)c(C(F)(F)F)c2)c1 | 51.1* | -35.7% | 87.7* | -27.6%
c1ccc(NCCCNc2ccccc2)cc1 | 11.4* | -2.4% | 16.4 | 16.9%

Screening results: PubChem, National Center for Advancing Translational Sciences (NCATS)
